# Results published in PubChem BioAssay (EPA / NIEHS).
# Calls of active or inactive are those of the source. Rule for the calls: active = hit-call score of the fitted dose curve at least 0.9, where 1 is the maximum; inactive = score below 0.9.
# Tests used:
# [1] = read-out: Macrophage colony-stimulating factor (MCSF), CSF1 (gene 1435); experiment: BSK_CASM3C_MCSF: BioMAP Diversity Plus: CASM3C Assay for Macrophage colony-stimulating factor (MCSF) Biomarker Activity (AID 2283044); conditions: primary human coronary artery smooth muscle cells; actives raise or lower the signal;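 note: M-CSF protein amount quantified by ELISA after 24 h exposure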
# [2] = read-out: Low-density lipoprotein receptor (LDLR), LDLR (gene 3949); experiment: BSK_CASM3C_LDLR: BioMAP Diversity Plus: CASM3C Assay for Low-density lipoprotein receptor (LDLR) Biomarker Activity (AID 2283045); conditions: primary human coronary artery smooth muscle cells; actives raise or lower the signal;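 note: LDLR protein level on the cell surface quantified by ELISA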
# [3] = read-out: Monocyte Chemoattractant Protein-1 (MCP1), CCL2 (gene 6347); experiment: BSK_CASM3C_MCP1: BioMAP Diversity Plus: CASM3C Assay for Monocyte Chemoattractant Protein-1 (MCP1) Biomarker Activity (AID 2283046); conditions: primary human coronary artery smooth muscle cells; actives raise or lower the signal;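 note: MCP-1 level quantified by ELISA 24 h after dosing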
# [4] = BSK_CASM3C_Proliferation: Cell Proliferation Assessment in the BioMAP Diversity Plus: CASM3C Assay (AID 2283047); conditions: primary human coronary artery smooth muscle cells;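 note: sulforhodamine B total protein stain as relative cell number at 560 nm; sub-confluent cells exposed 48 h before staining; fitted both ways against DMSO so gain or loss of cell number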
# [5] = read-out: Monokine induced gamma interferon (MIG), CXCL9 (gene 4283); experiment: BSK_CASM3C_MIG: BioMAP Diversity Plus: CASM3C Assay for Monokine induced gamma interferon (MIG) Biomarker Activity (AID 2283048); conditions: primary human coronary artery smooth muscle cells; actives raise or lower the signal;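 note: MIG protein level measured by ELISA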
# [6] = read-out: serum amyloid A (SAA), SAA1 (gene 6288); experiment: BSK_CASM3C_SAA: BioMAP Diversity Plus: CASM3C Assay for serum amyloid A (SAA) Biomarker Activity (AID 2283049); conditions: primary human coronary artery smooth muscle cells; actives raise or lower the signal;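 note: SAA protein level quantified by ELISA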
# [7] = BSK_CASM3C_SRB: Viability Assessment in the BioMAP Diversity Plus: CASM3C Assay (AID 2283050); conditions: primary human coronary artery smooth muscle cells;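 note: total protein by SRB staining as cytotoxicity measure in parallel cultures; cells exposed to compound for 24 h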
# [8] = read-out: Thrombomodulin, THBD (gene 7056); experiment: BSK_CASM3C_Thrombomodulin: BioMAP Diversity Plus: CASM3C Assay for Thrombomodulin Biomarker Activity (AID 2283051); conditions: primary human coronary artery smooth muscle cells; actives raise or lower the signal;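 note: thrombomodulin protein level measured by ELISA 24 h after dosing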
# [9] = read-out: Tissue Factor, F3 (gene 2152); experiment: BSK_CASM3C_TissueFactor: BioMAP Diversity Plus: CASM3C Assay for Tissue Factor Biomarker Activity (AID 2283052); conditions: primary human coronary artery smooth muscle cells; actives raise or lower the signal;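 note: cell surface tissue factor protein level read by ELISA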
# [10] = read-out: Interferon-gamma inducible Protein 10 (IP10), CXCL10 (gene 3627); experiment: BSK_hDFCGF_IP10: BioMAP Diversity Plus: hDFCGF Assay for Interferon-gamma inducible Protein 10 (IP10) Biomarker Activity (AID 2283053); conditions: primary human foreskin fibroblasts; actives raise or lower the signal
# Summary of the method: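 Primary foreskin fibroblasts, human; 24 h compound exposure; IP-10 by ELISA; bidirectional fit vs DMSO.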
structure (smiles),measurement,setting,value
O=c1[nH]sc2ccccc12,AC50,[1],14.9 µM (active)
same,AC50,[2],12.7 µM (active)
same,AC50,[3],13.1 µM (active)
same,AC50,[4],1.89 µM (active)
same,AC50,[5],10.7 µM (active)
same,AC50,[6],20.4 µM (active)
same,AC50,[7],17.3 µM (active)
same,AC50,[8],4.73 µM (active)
same,AC50,[9],28 µM (active)
same,AC50,[10],4.08 µM (active)
CCCCCc1ccc(N)cc1,outcome,[1],inactive
same,outcome,[2],inactive
same,outcome,[3],inactive
same,outcome,[4],inactive
same,outcome,[5],inactive
same,outcome,[6],inactive
same,outcome,[7],inactive
same,outcome,[8],inactive
same,outcome,[9],inactive
same,AC50,[10],20 µM (active)
CC(C)(c1cc(Br)c(O)c(Br)c1)c1cc(Br)c(O)c(Br)c1,AC50,[1],19.1 µM (active)
same,outcome,[2],inactive
same,AC50,[3],30.1 µM (active)
same,AC50,[4],32 µM (active)
same,outcome,[5],inactive
same,AC50,[6],31.9 µM (active)
same,outcome,[7],inactive
same,AC50,[8],25 µM (active)
same,AC50,[9],31.7 µM (active)
same,AC50,[10],6.23 µM (active)
CC1(C)NC(=O)N(c2ccc([N+](=O)[O-])c(C(F)(F)F)c2)C1=O,AC50,[1],11.8 µM (active)
same,outcome,[2],inactive
same,outcome,[3],inactive
same,AC50,[4],11.8 µM (active)
same,outcome,[5],inactive
same,outcome,[6],inactive
same,outcome,[7],inactive
same,outcome,[8],inactive
same,outcome,[9],inactive
same,outcome,[10],inactive
O=C(O)c1ccccc1C(=O)OCc1ccccc1,outcome,[1],inactive
same,outcome,[2],inactive
same,outcome,[3],inactive
same,outcome,[4],inactive
same,outcome,[5],inactive
same,outcome,[6],inactive
same,outcome,[7],inactive
same,outcome,[8],inactive
same,outcome,[9],inactive
same,outcome,[10],inactive
C[C@]12CC[C@@H]3c4ccc(O)cc4CC[C@H]3[C@@H]1CC[C@H]2O,outcome,[1],inactive
same,outcome,[2],inactive
same,outcome,[3],inactive
same,AC50,[4],13.2 µM (active)
same,outcome,[5],inactive
same,outcome,[6],inactive
same,outcome,[7],inactive
same,outcome,[8],inactive
same,outcome,[9],inactive
same,outcome,[10],inactive
O=C=NCCCCCCN=C=O,outcome,[1],inactive
same,outcome,[2],inactive
same,outcome,[3],inactive
same,outcome,[4],inactive
same,outcome,[5],inactive
same,outcome,[6],inactive
same,outcome,[7],inactive
same,outcome,[8],inactive
same,outcome,[9],inactive
same,outcome,[10],inactive
Clc1cc(Cl)c2c(c1)N=C1CCCCCN1C2,outcome,[1],inactive
same,outcome,[2],inactive
same,outcome,[3],inactive
same,outcome,[4],inactive
same,outcome,[5],inactive
same,outcome,[6],inactive
same,outcome,[7],inactive
same,outcome,[8],inactive
same,outcome,[9],inactive
same,outcome,[10],inactive
OC12N=C(c3ccccc3)SC1Cc1cc(Cl)ccc12 (centres undefined),outcome,[1],inactive
same,outcome,[2],inactive
same,outcome,[3],inactive
same,AC50,[4],30.1 µM (active)
same,outcome,[5],inactive
same,outcome,[6],inactive
same,outcome,[7],inactive
same,outcome,[8],inactive
same,outcome,[9],inactive
same,outcome,[10],inactive
CCCCCCCC[Si](OCC)(OCC)OCC,outcome,[1],inactive
same,outcome,[2],inactive
same,outcome,[3],inactive
same,AC50,[4],35.4 µM (active)
same,outcome,[5],inactive
same,outcome,[6],inactive
same,outcome,[7],inactive
same,outcome,[8],inactive
same,outcome,[9],inactive
same,outcome,[10],inactive
CCCCCCCCOC(=O)c1cc(O)c(O)c(O)c1,AC50,[1],20 µM (active)
same,AC50,[2],29.2 µM (active)
same,AC50,[3],27.8 µM (active)
same,AC50,[4],16.1 µM (active)
same,AC50,[5],31 µM (active)
same,AC50,[6],20 µM (active)
same,AC50,[7],31.3 µM (active)
same,AC50,[8],0.282 µM (active)
same,outcome,[9],inactive
same,AC50,[10],12.7 µM (active)
COc1cc(C(=O)NC2CCN(C)CC2)ccc1Nc1ncc2c(n1)N(C1CCCC1)CC(F)(F)C(=O)N2C,AC50,[1],18.6 µM (active)
same,AC50,[2],6.15 µM (active)
same,AC50,[3],25.1 µM (active)
same,AC50,[4],1.67 µM (active)
same,AC50,[5],20.8 µM (active)
same,AC50,[6],31.9 µM (active)
same,AC50,[7],27.5 µM (active)
same,outcome,[8],inactive
same,AC50,[9],14.2 µM (active)
same,AC50,[10],11.9 µM (active)
Cc1cc2c(cc1C(F)(F)F)N(C(=O)Nc1ccc(Oc3cccnc3C)nc1)CC2,AC50,[1],30.6 µM (active)
same,AC50,[2],3.81 µM (active)
same,AC50,[3],28.3 µM (active)
same,AC50,[4],13.8 µM (active)
same,outcome,[5],inactive
same,outcome,[6],inactive
same,AC50,[7],26.3 µM (active)
same,AC50,[8],5.04 µM (active)
same,outcome,[9],inactive
same,AC50,[10],18.4 µM (active)
Cc1c2ccccc2c(C)c2c1ccc1ccccc12,outcome,[1],inactive
same,outcome,[2],inactive
same,outcome,[3],inactive
same,AC50,[4],12.6 µM (active)
same,outcome,[5],inactive
same,outcome,[6],inactive
same,AC50,[7],20 µM (active)
same,AC50,[8],20 µM (active)
same,outcome,[9],inactive
same,AC50,[10],6.29 µM (active)
CC[C@H](NC(=O)c1cc(F)ccc1NS(=O)(=O)c1cccc2cccnc12)c1ccccc1,outcome,[1],inactive
same,AC50,[2],7.05 µM (active)
same,outcome,[3],inactive
same,outcome,[4],inactive
same,outcome,[5],inactive
same,outcome,[6],inactive
same,outcome,[7],inactive
same,AC50,[8],10.8 µM (active)
same,outcome,[9],inactive
same,outcome,[10],inactive
CN1C(=O)CC[C@H]1c1cccnc1,outcome,[1],inactive
same,outcome,[2],inactive
same,outcome,[3],inactive
same,outcome,[4],inactive
same,outcome,[5],inactive
same,outcome,[6],inactive
same,outcome,[7],inactive
same,outcome,[8],inactive
same,outcome,[9],inactive
same,outcome,[10],inactive
CC(C)(C)c1csc(-c2cc3cc(OCc4ccccc4CC(=O)O)ccc3o2)n1,AC50,[1],28.2 µM (active)
same,outcome,[2],inactive
same,outcome,[3],inactive
same,AC50,[4],34 µM (active)
same,outcome,[5],inactive
same,outcome,[6],inactive
same,AC50,[7],31 µM (active)
same,outcome,[8],inactive
same,outcome,[9],inactive
same,AC50,[10],10.2 µM (active)
CN(C)C(=O)C1(N2CCCCC2)CCN(CC[C@@]2(c3ccc(Cl)c(Cl)c3)CN(C(=O)c3ccccc3)CCO2)CC1,AC50,[1],31.3 µM (active)
same,AC50,[2],4.45 µM (active)
same,AC50,[3],28.6 µM (active)
same,AC50,[4],15.7 µM (active)
same,AC50,[5],29.9 µM (active)
same,AC50,[6],33.3 µM (active)
same,AC50,[7],27.2 µM (active)
same,AC50,[8],34.7 µM (active)
same,AC50,[9],31 µM (active)
same,AC50,[10],27.2 µM (active)
CC(=O)N1CCN(c2ccc(OC[C@H]3CO[C@](Cn4ccnc4)(c4ccc(Cl)cc4Cl)O3)cc2)CC1,AC50,[2],2.94 µM (active)
same,outcome,[3],inactive
same,AC50,[4],28 µM (active)
same,outcome,[5],inactive
same,outcome,[6],inactive
same,outcome,[7],inactive
same,outcome,[8],inactive
same,outcome,[9],inactive
same,AC50,[10],33.3 µM (active)
